Measurements reported in PubChem BioAssay AID2716 (Broad Institute, 2010).
About 3,300 (1%) of roughly 320,000 compounds were called active. Many of the other results were omitted from the sample, so actives are more common in it than they were. Unmarked numbers belong to inactive results.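 The calls were made as follows: active = every valid replicate shows activation above 250% relative to neutral control wells; inactive = the rest, any valid replicate at or below 250%.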

assay: restored growth of temperature-sensitive Mot1-301 yeast – S. cerevisiae, ATP luminescence, 38.5C, SUMOylation pathway inhibitor project, primary screen (AID 2716);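 also: OY570 slx delta 5 strain wells were the positive control but not used for scaling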; details: S. cerevisiae Mot1-301 growth rescue, at 18.8 µM, stronger effect = higher value, percent above DMSO median, 100 means doubled

Going from `CCCCn1c(N)c(N(CC(C)C)C(=O)c2cccc(S(=O)(=O)N3CCN(C(C)=O)CC3)c2)c(=O)[nH]c1=O` to `O=C(c1c(F)cccc1F)N1CCN(S(=O)(=O)c2ccc3c(c2)OCCO3)CC1`, the growth rescue rises from -9.04% to 3.47%.

Compared with `Cc1cccc(N2CCN(S(=O)(=O)c3ccc4[nH]c(=O)c(=O)[nH]c4c3)CC2C)c1` (stereo not given), `COc1cc(/C=N/O)cc(Br)c1OS(=O)(=O)c1ccc(C)cc1` is higher in growth rescue: 2.34% for the first, 13.1% for the second.

First: COc1ccc(CCNC(=O)COC(=O)C2CC2C)cc1 (stereo not given)
Second: COc1ccc(CCNC(=O)C(=O)NCC2OCCN2S(=O)(=O)c2ccc(OC)c(C)c2)cc1 (stereo not given)
The growth rescue of the first is higher: 4.29% for the first, 0.71% for the second.

Going from `CCC(=C/c1sc2ccc3ccccc3c2[n+]1C)/C=C1\Sc2ccc3ccccc3c2N1C` to `COc1cc(/C(=C/c2ccccc2)c2ccccc2)c2c(c1)oc1ccccc12`, the growth rescue falls from 6.07% to 1.69%.

Going from `Cc1c(Cl)cccc1NC(=O)CCC(=O)N/N=C/c1ccco1` to `Cc1ccc(NC(=O)CCC(=O)N/N=C/c2ccco2)c(C)c1`, the growth rescue falls from 2.23% to -4.26%.

Compared with `CCOc1ccc(CCNC(=O)COC(=O)CCS(=O)(=O)c2ccc(C)cc2)cc1OCC`, `COc1cccc(C(CC(=O)NCCN2CCOCC2)NS(=O)(=O)c2ccc(C)cc2)c1OC` (stereo not given) is higher in growth rescue: -6.14% for the first, -1.44% for the second.

Going from `Cc1ccc2nc(NC(=O)CSc3nc(=O)n(CCCN(C)C)c4c3CCC4)sc2c1` to `CSc1nc(N(C)NC(=O)c2cccc(C)c2)c2ccccc2n1`, the growth rescue rises from -6.26% to -1.55%.

First: CN(NC(=O)c1ccccc1)c1nc2ccccc2nc1C(F)(F)F
Second: CC(C)N(C(=O)CSc1nc(COc2ccccc2)nc2ccccc12)C(C)C
The growth rescue of the first is higher: 29.8% for the first, -2% for the second.

Compared with `CCOC(=O)[C@@H]1[C@H]2COc3ccc(Br)cc3[C@H]2N2C(=O)N(c3ccc(C)cc3)C(=O)[C@@]12C`, `Cc1ccc(CC2CC(=O)N(c3cc(C)ccc3C)C2=O)cc1` (stereo not given) is lower in growth rescue: 5.35% for the first, -12% for the second.

Going from `O=C(NCc1ccco1)C(c1ccncc1)N(C(=O)Cn1nnc2ccccc21)c1ccccc1` (stereo not given) to `O=C(Cc1ccc(-c2ccccc2)cc1)NC(c1ccccc1)c1ccccc1`, the growth rescue falls from 5.81% to -3.02%.

First: C=CCC(Nc1ccccc1)c1cccc(OC)c1OC (stereo not given)
Second: COc1ccc(/C=N/OCc2ccccc2C#N)c(OC)c1
The growth rescue of the first is lower: -16.1% for the first, 31.4% for the second.

Compared with `CC(=O)Nc1ccc(/C(C)=N/NC(=O)CN(c2ccccc2Br)S(C)(=O)=O)cc1`, `Cn1c(=O)n(C)c2cc(C(=O)Nc3ccc(Br)cc3)ccc21` is higher in growth rescue: -7.93% for the first, 15% for the second.

Compared with `CNC(=O)/C(C#N)=C/c1c(F)cccc1Cl`, `Cc1cc(C)cc(Oc2nc3c(C)cccn3c(=O)c2/C=C(\C#N)C(=O)NC2CCS(=O)(=O)C2)c1` (stereo not given) is higher in growth rescue: -36.4% for the first, -14% for the second.

First: COc1ccc(S(=O)(=O)N2CCOC2CNC(=O)C(=O)NCc2ccncc2)cc1OC (stereo not given)
Second: COc1cccc(OC)c1C(=O)Nc1ccc(Cc2ccncc2)cc1
The growth rescue of the first is lower: -3.43% for the first, 12.2% for the second.

Going from `COc1ccc(N2CCN(C3CC(=O)N(c4ccc5c(c4)OCCO5)C3=O)CC2)cc1` (stereo not given) to `CCOc1ncccc1C(=O)Nc1ccc2c(c1)OCCO2`, the growth rescue falls from 21.5% to 6.77%.

Compared with `O=C(NCc1ccccc1Cl)NC(=O)c1csc([N+](=O)[O-])c1`, `O=C(O)Cc1ccc(NCc2ccccc2Cl)cc1` is higher in growth rescue: -7.29% for the first, 67.5% for the second.

Going from `COc1ccc(C(C#N)(CC(=O)O)c2cnccn2)cc1OC` (stereo not given) to `COc1ccc(CCC(=O)c2ccc(OC)cc2)cc1`, the growth rescue rises from -15.4% to 34.5%.

Going from `S=C(Nc1cccc(Cl)c1)Nc1ccc2c(c1)OCCO2` to `FC(F)(F)c1cccc(NC(=S)Nc2cccc(Cl)c2)c1`, the growth rescue rises from -16% to 2.73%.

Going from `O=c1c2c(-c3ccccc3)ccnc2[nH]n1-c1ccccc1` to `Cc1ccc(F)c(NC(=O)CCc2ccccc2)c1`, the growth rescue rises from -10.9% to -0.553%.

Compared with `CCC(CC)c1nnc(NC(=O)C2CCN(C(=O)c3ccco3)CC2)s1`, `O=C(NCCc1ccc(Cl)cc1)C1CCCN1C(=O)NCc1ccccc1` (stereo not given) is higher in growth rescue: -12.8% for the first, -4.04% for the second.

Compared with `CO/N=C(/CS(=O)(=O)c1ccc(Br)cc1)c1ccc(OC)cc1`, `COc1ccc(OCCCC(=O)Oc2ccc(OC)cc2)cc1` is higher in growth rescue: -7.59% for the first, -3.53% for the second.

First: CCC(C)(C)NC(=O)C(c1cccc(OC)c1OC)N(CC(C)C)C(=O)CCC(=O)Nc1cc(C)on1 (stereo not given)
Second: COCCCNC(=O)C1CCC(CNS(=O)(=O)c2ccc(OC)cc2)CC1 (stereo not given)
The growth rescue of the first is higher: 13.1% for the first, -13.1% for the second.

First: O=C1CCC/C(=N\NC(=O)NC2CCCCC2)C1
Second: O=C(CN1C(=O)NC2(CCCC2)C1=O)Nc1ccc(F)c(F)c1F
The growth rescue of the first is lower: -14.5% for the first, -3.83% for the second.

First: Cc1nn(Cc2ccc(F)cc2)c(C)c1NC(=O)c1noc2c1CCc1ccccc1-2
Second: COc1cc(/C=N/O)cc(Br)c1OCc1cccc(Cl)c1
The growth rescue of the first is higher: -2.02% for the first, -7.89% for the second.

`CCCCc1c(O)nc2n(c1=O)CCS2` showed a growth rescue of -12.2%.

For `Cc1cc(C)c(OCC(=O)N/N=C/c2ccco2)c(C)c1`, the growth rescue was 568% (active).
With `CN(NC(=O)c1ccccc1F)c1nc(C(F)(F)F)nc2ccccc12` the growth rescue was 658% (active).
For `C=CCC(NCCCO)c1cccc(OC)c1OC` (stereo not given), the growth rescue was 1100% (active).
With `COc1ccc(S(=O)(=O)N2CCOC2CNC(=O)C(=O)NCc2ccncc2)cc1C` (stereo not given) the growth rescue was 392% (active).
In the case of `Cc1ccc(CC2CC(=O)N(c3ccc4c(c3)OCCO4)C2=O)cc1` (stereo not given), the growth rescue is reported as 1800% (active).
In the case of `COc1cccc(OC)c1C(=O)Nc1ccc2c(c1)n(C)c(=O)n2C`, the growth rescue is reported as 676% (active).
With `Cc1csc(NC(=S)Nc2cccc(Cl)c2)n1` the growth rescue was 817% (active).
In the case of `O=C(O)Cc1ccc(-c2ccccc2)cc1`, the growth rescue is reported as 403% (active).
In the case of `COc1ccc(OCCC(=O)c2ccc(OC)cc2)cc1`, the growth rescue is reported as 614% (active).
With `CCOc1cc(/C=N/O)cc(Br)c1OC` the growth rescue was 341% (active).
For `CCCCCCCCc1c(O)nc(-n2[nH]c(C)c(CCO)c2=O)[nH]c1=O`, the growth rescue was 605% (active).
